Laboratory results as given in PubChem BioAssay (NCATS).
Inconclusive results are not listed. Entries that show only a call come without a potency. The source made the active and inactive calls. The call rests on the fitted dose curve; in most records, active means well fitted cell-killing curve with a large enough effect; inconclusive means small, poorly fitted or top-dose-only effect; inactive means flat fitted curve, though single readings scatter.

How the values were obtained:
[1] = Cell Viability - LYMP2-011 (AID 969); further: nearly all actives have a fitted effect of over 60% in size
How it was run: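 Cells seeded at 2500 per well rest 5 hr before compound addition, then incubate 24 hr at 37 C. CellTiter-Glo reagent is added for 30 min at room temperature before luminescence detection.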

[2] = Cell Viability - LYMP2-013 (AID 970); further: nearly all actives have a fitted effect of over 55% in size
How it was run: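 In complete culture medium, human lymphoblastoid cells were dosed for 24 hr at 37 C, with tetraoctylammonium bromide (6.4pM to 92 uM) as positive control. Viability reflects luciferase-based ATP signal; AC50 derived from concentration-response curves.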

[3] = Cell Viability - LYMP2-015 (AID 971); further: nearly all actives have a fitted effect of over 55% in size
How it was run: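 AC50 values reflect Hill-model fits of ATP-based luminescence (CellTiter-Glo) from a human lymphoblastoid line, 2500 cells/well, treated 24 hr at 37 C.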

[4] = Cell Viability - LYMP2-017 (AID 972); further: nearly all actives have a fitted effect of over 55% in size
How it was run: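 In this qHTS format, lymphoblastoid cells in complete medium receive test compound for a day at 37 C before ATP content is quantified by luciferase luminescence. Reported AC50 figures come from standard Hill-equation curve fitting.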

[5] = Cell Viability - LYMP2-019 (AID 973); further: nearly all actives have a fitted effect of over 55% in size
How it was run: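 AC50 values come from Hill-equation modelling of qHTS concentration-response curves, where viability is measured as luciferase-based ATP luminescence in the lymphoblastoid line after 24 hr compound exposure in complete culture medium.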

[6] = Cell Viability - LYMP2-021 (AID 974)
How it was run: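 In qHTS format, compounds are tested against 2500 lymphoblastoid cells per well for 24 h; viable cell number is inferred from ATP-driven luciferase light, and Hill-equation fitting yields AC50 values.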

[7] = Cell Viability - LYMP2-023 (AID 975); further: nearly all actives have a fitted effect of over 55% in size
How it was run: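 In this qHTS, ATP-based luciferase luminescence (CellTiter-Glo) is quantified in human lymphoblastoid cells after 24 hr compound treatment at 37 C; tetraoctylammonium bromide serves as positive control. Concentration-response curves are Hill-fitted to give AC50.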

[8] = Cell Viability - LYMP2-025 (AID 976)
How it was run: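 Luminescent ATP readout after 24 hr treatment of a human lymphoblastoid line (LYMP2-025, 2500 cells/well, 37 C). Reagent developed 30 min at room temperature; AC50 fitted with the Hill equation.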

[9] = Cell Viability - LYMP2-002 (AID 977);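 further: compound exposure lasted 24 h at 37 °C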
How it was run: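 In this qHTS viability screen, 2500 human lymphoblastoid cells per well receive compound for 24 hr at 37 C, and luciferase-based ATP luminescence gives the viability signal. Tetraoctylammonium bromide serves as positive control.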

[10] = Cell Viability - LYMP2-006 (AID 978); further: nearly all actives have a fitted effect of over 60% in size
How it was run: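 Human lymphoblastoid cells, 2500 per well, were preincubated 5 hr at 37 C, then exposed to compounds for 24 hr at 37 C in complete medium. Viability was read as intracellular ATP by CellTiter-Glo luminescence; AC50 from Hill-equation fits of qHTS concentration-response data.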

[11] = Cell Viability - LYMP2-007 (AID 979);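 further: cells exposed to compound for 24 h before reading; nearly all actives have a fitted effect of over 60% in size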
How it was run: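 Measured via luciferase-based ATP quantitation: lymphoblastoid cells, 24 hr compound exposure at 37 C, AC50 from Hill fits.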

[12] = Cell Viability - LYMP2-008 (AID 980); further: nearly all actives have a fitted effect of over 60% in size
How it was run: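 Measured: ATP-dependent luminescence, proportional to viable cell number, in human lymphoblastoid cells treated 24 hr with compound in complete culture medium. Values are AC50s from Hill-equation modelling of qHTS titrations.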

[13] = Cell Viability - LYMP2-012 (AID 982)
[14] = Cell Viability - LYMP2-014 (AID 983); further: nearly all actives have a fitted effect of over 50% in size
How it was run: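 Quantitative HTS in lymphoblastoid cells: 24 hr compound exposure, then CellTiter-Glo ATP luminescence. Positive control was tetraoctylammonium bromide, 6.4pM to 92 uM.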

[15] = Cell Viability - LYMP2-016 (AID 984); further: nearly all actives have a fitted effect of over 55% in size
How it was run: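 Human lymphoblastoid cells (LYMP2-016), 2500/well in complete medium, preincubated 5 hr at 37 C, then compound-treated 24 hr at 37 C. Intracellular ATP read by CellTiter-Glo luminescence after 30 min at room temperature; AC50 from Hill-equation concentration-response fits.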

[16] = Cell Viability - LYMP2-018 (AID 985); further: nearly all actives have a fitted effect of over 50% in size
How it was run: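 In this qHTS viability assay, cells are treated for 24 hr and cellular ATP is quantified by luciferase-based luminescence, with tetraoctylammonium bromide as positive control.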

[17] = Cell Viability - LYMP2-020 (AID 986); further: nearly all actives have a fitted effect of over 55% in size
How it was run: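 Cells at 2500 per well receive a 24 hr compound exposure at 37 C. Viability is measured as ATP-dependent luciferase luminescence, with AC50 modeled from qHTS concentration-response curves.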

[18] = Cell Viability - LYMP2-022 (AID 987); further: nearly all actives have a fitted effect of over 55% in size
How it was run: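 In this qHTS cytotoxicity screen, compound titrations were incubated 24 hr at 37 C with human lymphoblastoid cells in complete medium. Luciferase-based ATP luminescence provided the viability signal.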

[19] = Cell Viability - LYMP2-024 (AID 988); further: nearly all actives have a fitted effect of over 60% in size
How it was run: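 Cells at 2500 per well received compound for 24 hr after a 5 hr settling period. Viability was scored by CellTiter-Glo luminescence, with AC50 from Hill fits.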

[20] = Cell Viability - LYMP2-026 (AID 989); further: nearly all actives have a fitted effect of over 50% in size
How it was run: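 Acute toxicity screen in complete culture medium, with 24 hr compound exposure at 37 C. Viability read as cellular ATP via luciferase reaction, with tetraoctylammonium bromide (6.4pM to 92 uM) as positive control.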
Potency means the concentration at half of the fitted maximal effect.

## Nc1c2ccccc2nc2ccccc12
[1]
  Potency: 12.6 µM (active)
[2]
  Potency: 12.6 µM (active)
[3]
  Potency: 10 µM (active)
[4]
  Potency: 15.8 µM (active)
[5]
  Potency: 10 µM (active)
[6]
  Potency: 12.6 µM (active)
[7]
  Potency: 12.6 µM (active)
[8]
  Potency: 12.6 µM (active)
[9]
  Potency: 7.94 µM (active)
[10]
  Potency: 20 µM (active)
[11]
  Potency: 15.8 µM (active)
[12]
  Potency: 12.6 µM (active)
[13]
  Potency: 10 µM (active)
[14]
  Potency: 10 µM (active)
[15]
  Potency: 10 µM (active)
[16]
  Potency: 12.6 µM (active)
[17]
  Potency: 10 µM (active)
[18]
  Potency: 12.6 µM (active)
[19]
  Potency: 12.6 µM (active)
[20]
  Potency: 15.8 µM (active)

## CC(C)(C)c1ccc(O)c(O)c1
[2]
  Potency: 39.8 µM (active)
[3]
  Potency: 31.6 µM (active)
[4]
  Potency: 39.8 µM (active)
[5]
  Potency: 39.8 µM (active)
[6]
  Potency: 31.6 µM (active)
[10]
  Potency: 50.1 µM (active)
[11]
  Potency: 39.8 µM (active)
[12]
  Potency: 50.1 µM (active)
[13]
  Potency: 39.8 µM (active)
[15]
  Potency: 50.1 µM (active)
[17]
  Potency: 50.1 µM (active)
[18]
  Potency: 39.8 µM (active)
[19]
  Potency: 25.1 µM (active)

## Nc1cccc2c(N)cccc12
[1]
  Potency: inactive
[2]
  Potency: inactive
[3]
  Potency: inactive
[4]
  Potency: inactive
[5]
  Potency: inactive
[6]
  Potency: inactive
[7]
  Potency: inactive
[8]
  Potency: inactive
[9]
  Potency: inactive
[10]
  Potency: inactive
[11]
  Potency: inactive
[12]
  Potency: inactive
[13]
  Potency: inactive
[14]
  Potency: inactive
[15]
  Potency: inactive
[16]
  Potency: inactive
[17]
  Potency: inactive
[18]
  Potency: inactive
[19]
  Potency: inactive
[20]
  Potency: inactive

## CCCCC(CC)COC(=O)c1ccccc1C(=O)O (stereo not drawn)
[1]
  Potency: inactive
[2]
  Potency: inactive
[3]
  Potency: inactive
[4]
  Potency: inactive
[5]
  Potency: inactive
[6]
  Potency: inactive
[7]
  Potency: inactive
[8]
  Potency: inactive
[9]
  Potency: inactive
[10]
  Potency: inactive
[11]
  Potency: inactive
[12]
  Potency: inactive
[13]
  Potency: inactive
[14]
  Potency: inactive
[15]
  Potency: inactive
[16]
  Potency: inactive
[17]
  Potency: inactive
[18]
  Potency: inactive
[19]
  Potency: inactive
[20]
  Potency: inactive

## O=C(c1ccccc1)c1ccccc1
[1]
  Potency: inactive
[2]
  Potency: inactive
[3]
  Potency: inactive
[4]
  Potency: inactive
[5]
  Potency: inactive
[6]
  Potency: inactive
[7]
  Potency: inactive
[8]
  Potency: inactive
[9]
  Potency: inactive
[10]
  Potency: inactive
[11]
  Potency: inactive
[12]
  Potency: inactive
[13]
  Potency: inactive
[14]
  Potency: inactive
[15]
  Potency: inactive
[16]
  Potency: inactive
[17]
  Potency: inactive
[18]
  Potency: inactive
[19]
  Potency: inactive
[20]
  Potency: inactive

## CC(C)(c1ccc(O)cc1)c1ccc(O)cc1
[1]
  Potency: inactive
[2]
  Potency: inactive
[3]
  Potency: inactive
[4]
  Potency: inactive
[5]
  Potency: inactive
[6]
  Potency: inactive
[7]
  Potency: inactive
[8]
  Potency: inactive
[9]
  Potency: inactive
[10]
  Potency: inactive
[11]
  Potency: inactive
[12]
  Potency: inactive
[13]
  Potency: inactive
[14]
  Potency: inactive
[15]
  Potency: inactive
[16]
  Potency: inactive
[17]
  Potency: inactive
[18]
  Potency: inactive
[19]
  Potency: inactive
[20]
  Potency: inactive

## Cc1ccc(O)cc1
[1]
  Potency: inactive
[2]
  Potency: inactive
[3]
  Potency: inactive
[4]
  Potency: inactive
[5]
  Potency: inactive
[6]
  Potency: inactive
[7]
  Potency: inactive
[8]
  Potency: inactive
[9]
  Potency: inactive
[10]
  Potency: inactive
[11]
  Potency: inactive
[12]
  Potency: inactive
[13]
  Potency: inactive
[14]
  Potency: inactive
[15]
  Potency: inactive
[16]
  Potency: inactive
[17]
  Potency: inactive
[18]
  Potency: inactive
[19]
  Potency: inactive
[20]
  Potency: inactive

## CCCCCCCCCCCCCCCC[n+]1ccccc1
[1]
  Potency: 20 µM (active)
[2]
  Potency: 25.1 µM (active)
[3]
  Potency: 15.8 µM (active)
[4]
  Potency: 25.1 µM (active)
[5]
  Potency: 20 µM (active)
[6]
  Potency: 25.1 µM (active)
[7]
  Potency: 39.8 µM (active)
[8]
  Potency: 39.8 µM (active)
[9]
  Potency: 15.8 µM (active)
[10]
  Potency: 12.6 µM (active)
[11]
  Potency: 12.6 µM (active)
[12]
  Potency: 15.8 µM (active)
[13]
  Potency: 12.6 µM (active)
[14]
  Potency: 12.6 µM (active)
[15]
  Potency: 15.8 µM (active)
[16]
  Potency: 12.6 µM (active)
[17]
  Potency: 15.8 µM (active)
[18]
  Potency: 12.6 µM (active)
[19]
  Potency: 15.8 µM (active)
[20]
  Potency: 15.8 µM (active)

## O=C(Oc1ccccc1)c1ccccc1O
[1]
  Potency: inactive
[2]
  Potency: inactive
[3]
  Potency: inactive
[4]
  Potency: inactive
[5]
  Potency: inactive
[6]
  Potency: inactive
[7]
  Potency: inactive
[8]
  Potency: inactive
[9]
  Potency: inactive
[10]
  Potency: inactive
[11]
  Potency: inactive
[12]
  Potency: inactive
[13]
  Potency: inactive
[14]
  Potency: inactive
[15]
  Potency: inactive
[16]
  Potency: inactive
[17]
  Potency: inactive
[18]
  Potency: inactive
[19]
  Potency: inactive
[20]
  Potency: inactive

## C1=CC2C3C=CC(C3)C2C1 (stereo not drawn)
[1]
  Potency: inactive
[2]
  Potency: inactive
[3]
  Potency: inactive
[4]
  Potency: inactive
[5]
  Potency: inactive
[6]
  Potency: inactive
[7]
  Potency: inactive
[8]
  Potency: inactive
[9]
  Potency: inactive
[10]
  Potency: inactive
[11]
  Potency: inactive
[12]
  Potency: inactive
[13]
  Potency: inactive
[14]
  Potency: inactive
[15]
  Potency: inactive
[16]
  Potency: inactive
[17]
  Potency: inactive
[18]
  Potency: inactive
[19]
  Potency: inactive
[20]
  Potency: inactive
